Reference: ChEMBL document CHEMBL1961873, “Compounds: GSK PKIS; Assays: Nanosyn kinase panel” (2012)

Tests used:
[1] = target: T1, Serine/threonine-protein kinase D2 (Homo sapiens) (UniProt Q9BZL6); conditions: at 1 µM;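 further: mean value of PRKD2 inhibition, from the GSK PKIS screening panel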
T1 sequence (whole entry): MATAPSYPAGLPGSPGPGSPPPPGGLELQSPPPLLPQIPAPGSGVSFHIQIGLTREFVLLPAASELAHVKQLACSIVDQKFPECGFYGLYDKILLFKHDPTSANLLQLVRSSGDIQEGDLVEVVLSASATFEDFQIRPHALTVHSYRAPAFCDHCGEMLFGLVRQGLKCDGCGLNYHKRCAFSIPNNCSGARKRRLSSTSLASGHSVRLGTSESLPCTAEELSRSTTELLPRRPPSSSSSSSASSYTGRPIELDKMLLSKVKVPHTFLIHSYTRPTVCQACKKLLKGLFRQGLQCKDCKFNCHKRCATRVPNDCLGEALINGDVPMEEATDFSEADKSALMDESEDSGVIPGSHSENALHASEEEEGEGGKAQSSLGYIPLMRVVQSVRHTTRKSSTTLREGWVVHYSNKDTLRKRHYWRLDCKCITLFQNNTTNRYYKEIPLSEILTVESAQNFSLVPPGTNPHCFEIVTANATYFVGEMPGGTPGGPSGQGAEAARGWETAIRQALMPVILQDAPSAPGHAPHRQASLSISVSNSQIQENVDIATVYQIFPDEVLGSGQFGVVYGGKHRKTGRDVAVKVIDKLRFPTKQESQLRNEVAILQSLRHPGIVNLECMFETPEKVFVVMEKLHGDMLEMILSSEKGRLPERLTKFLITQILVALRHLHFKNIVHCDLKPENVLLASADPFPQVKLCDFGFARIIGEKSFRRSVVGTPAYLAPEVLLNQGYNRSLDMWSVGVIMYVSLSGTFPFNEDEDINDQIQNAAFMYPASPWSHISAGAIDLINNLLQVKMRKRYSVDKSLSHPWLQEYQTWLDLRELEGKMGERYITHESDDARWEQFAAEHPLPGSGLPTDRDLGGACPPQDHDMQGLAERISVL

[2] = target: T2, Serine/threonine-protein kinase D3 (Homo sapiens) (UniProt O94806); conditions: at 0.1 µM
T2 sequence (whole entry): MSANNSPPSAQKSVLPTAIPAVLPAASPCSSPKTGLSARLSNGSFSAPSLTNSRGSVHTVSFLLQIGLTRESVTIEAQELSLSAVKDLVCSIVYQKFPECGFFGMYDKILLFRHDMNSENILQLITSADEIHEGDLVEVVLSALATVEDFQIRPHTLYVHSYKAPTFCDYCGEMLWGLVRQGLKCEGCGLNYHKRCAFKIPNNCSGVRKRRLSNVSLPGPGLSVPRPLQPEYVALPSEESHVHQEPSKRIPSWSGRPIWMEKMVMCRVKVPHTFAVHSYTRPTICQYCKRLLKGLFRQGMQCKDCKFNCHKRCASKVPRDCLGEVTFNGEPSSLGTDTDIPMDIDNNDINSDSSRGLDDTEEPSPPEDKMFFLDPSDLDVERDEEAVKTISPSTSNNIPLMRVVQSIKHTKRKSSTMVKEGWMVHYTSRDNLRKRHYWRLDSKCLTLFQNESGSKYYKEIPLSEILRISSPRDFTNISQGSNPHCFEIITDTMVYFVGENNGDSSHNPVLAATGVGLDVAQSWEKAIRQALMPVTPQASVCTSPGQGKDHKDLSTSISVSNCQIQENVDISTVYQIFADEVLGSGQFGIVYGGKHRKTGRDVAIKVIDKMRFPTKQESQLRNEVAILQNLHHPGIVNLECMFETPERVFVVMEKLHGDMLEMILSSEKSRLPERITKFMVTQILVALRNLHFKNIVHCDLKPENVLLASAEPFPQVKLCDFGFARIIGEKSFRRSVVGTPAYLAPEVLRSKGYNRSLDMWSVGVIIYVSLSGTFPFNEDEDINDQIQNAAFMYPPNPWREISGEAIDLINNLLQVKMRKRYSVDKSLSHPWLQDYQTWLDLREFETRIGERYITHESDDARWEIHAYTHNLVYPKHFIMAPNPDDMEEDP

[3] = target: T2, Serine/threonine-protein kinase D3 (Homo sapiens); conditions: at 1 µM
[4] = target: T3, cGMP-dependent protein kinase 1 (Homo sapiens) (UniProt Q13976); conditions: at 0.1 µM
T3 sequence (whole entry): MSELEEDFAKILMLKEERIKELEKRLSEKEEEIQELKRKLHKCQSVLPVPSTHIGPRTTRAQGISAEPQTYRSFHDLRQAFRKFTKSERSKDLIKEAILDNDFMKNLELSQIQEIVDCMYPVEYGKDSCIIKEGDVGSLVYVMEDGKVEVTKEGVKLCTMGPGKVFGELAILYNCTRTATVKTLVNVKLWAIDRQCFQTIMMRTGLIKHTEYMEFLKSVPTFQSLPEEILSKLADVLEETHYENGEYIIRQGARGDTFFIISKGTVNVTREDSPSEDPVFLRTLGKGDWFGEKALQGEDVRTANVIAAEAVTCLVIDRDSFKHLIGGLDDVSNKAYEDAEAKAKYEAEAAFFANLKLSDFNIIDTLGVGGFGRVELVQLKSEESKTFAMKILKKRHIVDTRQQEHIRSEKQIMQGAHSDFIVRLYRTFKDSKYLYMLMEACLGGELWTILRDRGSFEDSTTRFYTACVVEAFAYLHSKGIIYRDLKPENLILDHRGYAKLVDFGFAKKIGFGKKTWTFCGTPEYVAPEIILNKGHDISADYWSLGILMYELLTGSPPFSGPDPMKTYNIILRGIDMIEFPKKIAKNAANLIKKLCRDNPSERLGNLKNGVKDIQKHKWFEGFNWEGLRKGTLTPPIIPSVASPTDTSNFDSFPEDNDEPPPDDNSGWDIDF

[5] = target: T3, cGMP-dependent protein kinase 1 (Homo sapiens); conditions: at 1 µM
[6] = target: T4, cGMP-dependent protein kinase 2 (Homo sapiens) (UniProt Q13237); conditions: at 0.1 µM
T4 sequence (whole entry): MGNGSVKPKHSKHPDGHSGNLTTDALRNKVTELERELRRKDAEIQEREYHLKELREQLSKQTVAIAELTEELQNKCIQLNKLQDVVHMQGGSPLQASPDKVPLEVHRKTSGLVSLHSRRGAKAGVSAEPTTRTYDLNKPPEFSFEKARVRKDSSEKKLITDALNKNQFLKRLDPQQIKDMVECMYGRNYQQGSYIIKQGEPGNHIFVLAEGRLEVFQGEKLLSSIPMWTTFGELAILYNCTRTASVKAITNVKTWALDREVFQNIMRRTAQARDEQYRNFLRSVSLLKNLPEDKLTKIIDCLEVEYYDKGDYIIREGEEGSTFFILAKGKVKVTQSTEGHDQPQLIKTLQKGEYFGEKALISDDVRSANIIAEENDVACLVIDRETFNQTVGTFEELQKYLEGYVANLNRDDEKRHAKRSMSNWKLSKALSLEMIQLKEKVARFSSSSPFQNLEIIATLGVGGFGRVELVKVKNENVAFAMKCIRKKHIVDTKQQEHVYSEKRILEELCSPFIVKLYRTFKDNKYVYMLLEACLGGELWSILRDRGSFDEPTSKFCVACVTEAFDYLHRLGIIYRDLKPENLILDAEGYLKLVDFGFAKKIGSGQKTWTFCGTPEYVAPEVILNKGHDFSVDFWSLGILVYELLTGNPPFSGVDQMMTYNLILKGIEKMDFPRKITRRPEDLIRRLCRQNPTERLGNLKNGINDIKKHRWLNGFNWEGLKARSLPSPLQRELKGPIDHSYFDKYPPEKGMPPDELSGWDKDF

[7] = target: T4, cGMP-dependent protein kinase 2 (Homo sapiens); conditions: at 1 µM
[8] = target: T5, cAMP-dependent protein kinase catalytic subunit PRKX (Homo sapiens) (UniProt P51817); conditions: at 0.1 µM
T5 sequence (whole entry): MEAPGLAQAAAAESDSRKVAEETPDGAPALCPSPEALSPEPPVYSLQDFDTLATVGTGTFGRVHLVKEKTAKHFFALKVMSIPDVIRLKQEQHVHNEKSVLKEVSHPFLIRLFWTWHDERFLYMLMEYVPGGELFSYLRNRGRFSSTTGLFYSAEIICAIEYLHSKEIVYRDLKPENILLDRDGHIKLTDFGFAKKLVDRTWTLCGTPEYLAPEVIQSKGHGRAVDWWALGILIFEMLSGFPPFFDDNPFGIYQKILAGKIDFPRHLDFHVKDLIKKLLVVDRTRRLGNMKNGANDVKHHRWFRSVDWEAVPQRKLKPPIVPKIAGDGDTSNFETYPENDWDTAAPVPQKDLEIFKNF

[9] = target: T5, cAMP-dependent protein kinase catalytic subunit PRKX (Homo sapiens); conditions: at 1 µM
[10] = target: Rho-associated protein kinase 1 (Homo sapiens) (UniProt Q13464); conditions: at 0.1 µM;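 further: values are mean percent inhibition of ROCK1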
Rho-associated protein kinase 1 (Homo sapiens), sequence (Q13464 2-1354 limits assumed): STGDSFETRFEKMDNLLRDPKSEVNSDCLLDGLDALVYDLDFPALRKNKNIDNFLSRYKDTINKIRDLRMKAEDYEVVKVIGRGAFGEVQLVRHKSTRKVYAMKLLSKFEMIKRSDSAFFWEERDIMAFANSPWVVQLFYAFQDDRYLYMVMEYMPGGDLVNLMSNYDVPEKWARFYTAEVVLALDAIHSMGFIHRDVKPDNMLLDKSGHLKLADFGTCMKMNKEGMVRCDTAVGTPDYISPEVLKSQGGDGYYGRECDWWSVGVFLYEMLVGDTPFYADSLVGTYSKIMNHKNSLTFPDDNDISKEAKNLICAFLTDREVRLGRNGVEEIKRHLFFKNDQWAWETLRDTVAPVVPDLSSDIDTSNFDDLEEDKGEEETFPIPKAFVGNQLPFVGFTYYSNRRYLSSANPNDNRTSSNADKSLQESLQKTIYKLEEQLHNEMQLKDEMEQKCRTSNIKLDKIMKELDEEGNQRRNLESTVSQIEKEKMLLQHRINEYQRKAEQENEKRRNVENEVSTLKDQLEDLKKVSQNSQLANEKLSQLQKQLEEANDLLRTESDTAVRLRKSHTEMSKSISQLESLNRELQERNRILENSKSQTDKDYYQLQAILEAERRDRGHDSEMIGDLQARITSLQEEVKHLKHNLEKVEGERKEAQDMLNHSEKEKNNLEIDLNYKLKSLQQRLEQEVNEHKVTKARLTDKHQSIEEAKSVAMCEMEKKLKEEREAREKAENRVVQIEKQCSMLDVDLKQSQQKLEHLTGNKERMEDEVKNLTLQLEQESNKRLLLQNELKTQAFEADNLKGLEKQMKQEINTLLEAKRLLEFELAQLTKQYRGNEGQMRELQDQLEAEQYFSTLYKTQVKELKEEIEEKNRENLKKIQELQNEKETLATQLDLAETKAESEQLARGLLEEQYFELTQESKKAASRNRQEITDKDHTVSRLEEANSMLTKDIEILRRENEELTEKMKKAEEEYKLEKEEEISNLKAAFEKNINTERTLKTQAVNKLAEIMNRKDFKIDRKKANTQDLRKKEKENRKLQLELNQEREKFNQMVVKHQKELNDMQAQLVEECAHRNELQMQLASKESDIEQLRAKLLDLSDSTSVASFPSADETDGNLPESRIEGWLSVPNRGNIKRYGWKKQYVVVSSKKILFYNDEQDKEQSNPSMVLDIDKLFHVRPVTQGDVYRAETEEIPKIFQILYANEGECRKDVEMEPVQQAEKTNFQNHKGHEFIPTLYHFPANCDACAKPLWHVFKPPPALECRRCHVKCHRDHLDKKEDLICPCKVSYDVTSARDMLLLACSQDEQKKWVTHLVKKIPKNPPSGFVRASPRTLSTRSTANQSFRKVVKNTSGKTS

| SMILES | inhibition [1] [%] | inhibition [2] [%] | inhibition [3] [%] | inhibition [4] [%] | inhibition [5] [%] | inhibition [6] [%] | inhibition [7] [%] | inhibition [8] [%] | inhibition [9] [%] | inhibition [10] [%] |
| --- | --- | --- | --- | --- | --- | --- | --- | --- | --- | --- |
| CCCN1CCC(Oc2cc(Nc3nc(Nc4cccc(F)c4C(N)=O)c4cc[nH]c4n3)c(OC)cc2Cl)CC1 | 8.74 | 0.21 | 17.1 | 1.4 | 3.67 | 0.8 | 3.46 | 7.71 | 7.12 | 0.94 |
| CC1=C(C(=O)Nc2ccc3[nH]ncc3c2)C(c2ccc(F)cc2)NC(=O)N1 (centres undefined) | 8.48 | 3.46 | 7.95 | 4.58 | 20.1 | 1.73 | 12.6 | 12.7 | 53.4 | – |
| Cc1cccc(-c2n[nH]cc2-c2ccc3ncccc3n2)n1 | 46.9 | 2.2 | 30.5 | 1.36 | 0.89 | 0.94 | 0.72 | 0.91 | 1.8 | 0.48 |
| CC(=O)Nc1cccc(C#Cc2cncnc2Nc2ccc(OCc3cccc(F)c3)c(Cl)c2)n1 | -0.67 | -1.15 | -1.81 | 2.8 | 3.25 | 3.49 | 6.99 | 1.81 | 5.08 | 1.28 |
| CC(C)=Cc1cccc2c1/C(=N/Nc1ccc(S(N)(=O)=O)cc1)C(=O)N2 | 12.2 | 1.39 | 8.68 | 1.14 | 4.69 | 1.13 | 7.29 | 1.11 | 1.36 | 1.3 |
| NS(=O)(=O)c1ccc(N/N=C2\C(=O)Nc3ccc(C(=O)NCCc4c[nH]cn4)cc32)cc1 | 32.9 | 7.41 | 38.6 | 23.6 | 70.1 | 9.57 | 50.8 | 2.93 | 12.2 | 1.37 |
| Nc1ncnc2occ(-c3ccc(NC(=O)Nc4cc(C(F)(F)F)cc(C(F)(F)F)c4)cc3)c12 | 1.29 | 1.47 | 1.15 | 1.23 | 1.54 | 0.73 | 1.97 | -0.03 | -3.64 | 6.3 |
| CS(=O)(=O)CCNCc1ccc(-c2ccc3ncnc(Nc4ccc(OCc5ccccc5)c(Cl)c4)c3c2)o1 | -0.61 | -0.81 | -0.48 | 1.06 | 2 | 0.55 | 1.26 | 0.78 | 0.52 | 1.32 |
| O=C(Nc1n[nH]c2nc(-c3ccco3)c(Br)cc12)C1CC1 | 5.03 | 3.1 | 4.81 | 2.39 | 3.36 | 1.15 | 1.85 | 1.8 | -0.27 | 0.16 |
| Fc1cccc(COc2ccc(Nc3ncnc4sc(-c5cccs5)cc34)cc2Cl)c1 | -1.2 | -0.65 | -0.35 | 1.57 | 1.96 | 0.03 | 0.73 | 0.64 | 0.87 | 1.73 |
